Here are results for seven compounds from PubChem BioAssay (NCI).

Among the test systems are NCI-H23 lung; NCI-H226 lung; NCI-H322M lung; HOP-62 NSCLC; NCI-H460 lung; HOP-92 NSCLC; NCI-H522 lung; A549/ATCC NSCLC; 786-0 renal; COLO 205 colon; DU-145 prostate; K-562 leukemia; MALME-3M melanoma; MDA-MB-231 breast; RXF 393 renal; SF-268 CNS; SF-295 CNS; SF-539 CNS; UACC-257 melanoma; M14 melanoma.
Assay in all cases: NCI-60 one-dose screen, 48 h (100 = growth as untreated, 0 = no growth, -100 = all killed)
Conditions in all cases: 10 µM unless noted

This is part of a sample that, as a whole, favours compounds with a hit. Of some 83,000 tested, about 20% had one in any assay.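 Negative percent growth values reflect cell death: -40 means 40% of the cells present at the start died, and -100 means all died.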 A number with no mark means an inactive call. Activity calls are given as the source filed them. How the source made its calls: active means growth percent below 10; inactive means the rest.

As for `NNC(=O)c1nc2ccccc2[nH]1`, the growth with NCI-H23 lung was 93.3%; with NCI-H226 lung, 116%; with NCI-H322M lung it was 107%; with HOP-62 NSCLC, 97.4%; in the test with NCI-H460 lung, 108%; with HOP-92 NSCLC, 98.5%. For the same compound, the growth in the test on NCI-H522 lung was 96.8%; in the test on A549/ATCC NSCLC, 61.3%; in the test on 786-0 renal, 102%; with COLO 205 colon it was 103%; in the test on DU-145 prostate, 112%; in the test on K-562 leukemia, 87.2%. In addition, the growth is 107% with MALME-3M melanoma; 103% with MDA-MB-231 breast; 124% in the test with RXF 393 renal; 102% with SF-268 CNS; 104% in the test on SF-295 CNS; 103% in the test on SF-539 CNS. The values for the growth in the test with UACC-257 melanoma and in the test with M14 melanoma were 65.9% and 92.4%, respectively.
`C=C(C)[C@@H]1CC[C@]2(C)[C@H](CC=C3[C@@H]4CC(C)(C)CC[C@]4(C(=O)OC)CC[C@]32C)[C@@]1(C)CC/C(N)=N/O`: the growth is 8.68% (active) in the test with NCI-H23 lung; 2.13% (active) in the test with NCI-H226 lung; 85.6% in the test on NCI-H322M lung; 79.3% with HOP-62 NSCLC; 74.9% with NCI-H460 lung; 45.9% in the test on HOP-92 NSCLC. Further, the growth is 33.5% in the test on NCI-H522 lung; -28.8% (active) in the test with A549/ATCC NSCLC; 66.6% in the test with 786-0 renal; 35.6% in the test with COLO 205 colon; 75.1% with DU-145 prostate; 23.9% with K-562 leukemia. Moreover, the growth is 58.9% in the test with MALME-3M melanoma; 66.1% with MDA-MB-231 breast; -49.4% (active) in the test on RXF 393 renal; 67.9% in the test on SF-268 CNS; 33.6% in the test on SF-295 CNS; 65.3% in the test with SF-539 CNS. Further, the growth with UACC-257 melanoma is -32.1% (active); with M14 melanoma it was 43.8%.
With `N#CC1=C(N)Oc2ccc3ccccc3c2C1c1ccccc1Cl` (stereo not given), the growth in the test on NCI-H23 lung was 61.6%; in the test on NCI-H226 lung, 70.8%; with NCI-H322M lung, 74.9%; with HOP-62 NSCLC it was 38.7%; with NCI-H460 lung, 20.4%; in the test with HOP-92 NSCLC it was 69.1%. Further, the growth in the test with NCI-H522 lung was 34.4%; in the test on A549/ATCC NSCLC, 53%; with 786-0 renal, 42.4%; in the test with COLO 205 colon, 39.3%; in the test with DU-145 prostate, 73.3%; with K-562 leukemia, 13.2%. For the same compound, the growth was 46.2% in the test on MALME-3M melanoma; 51.3% with MDA-MB-231 breast; 58.7% with RXF 393 renal; 57.7% in the test on SF-268 CNS; 11.7% in the test with SF-295 CNS; 35% in the test with SF-539 CNS. The figures for the growth in the test with UACC-257 melanoma and with M14 melanoma were 66.7% and 13.4%, respectively.
For `Cc1ccc(S(=O)(=O)Nc2ccc(-c3cc(-c4cccc(F)c4)c(C#N)c(=O)[nH]3)cc2)cc1`, the growth with NCI-H23 lung was 87.7%; in the test on NCI-H226 lung, 79.6%; with NCI-H322M lung, 90%; with HOP-62 NSCLC, 92.3%; in the test on NCI-H460 lung, 98.2%; in the test with HOP-92 NSCLC it was 72.9%. Further, the growth in the test with NCI-H522 lung is 87.2%; in the test on A549/ATCC NSCLC it was 68.2%; with 786-0 renal, 102%; in the test on COLO 205 colon it was 115%; in the test with DU-145 prostate, 84%; in the test with K-562 leukemia, 54.9%. The growth is 92.6% in the test with MALME-3M melanoma; 87.4% in the test on MDA-MB-231 breast; 83.1% in the test with RXF 393 renal; 74.2% in the test on SF-268 CNS; 87.9% in the test with SF-295 CNS; 90.1% with SF-539 CNS. The growth was 103% in the test with UACC-257 melanoma and 81.3% in the test on M14 melanoma.
Regarding `O=C1CCC/C=C\C[C@H]2C=C(Cl)C(=O)/C2=C/C[C@H](CCCCC(F)(F)F)OC(=O)CCC/C=C\C[C@H]2C=C(Cl)C(=O)/C2=C/C[C@H](CCCCC(F)(F)F)O1`, the growth in the test with NCI-H23 lung was -35.2% [7.5 µM] (active); in the test on NCI-H226 lung it was -19.3% [7.5 µM] (active); in the test on NCI-H322M lung, -36.9% [7.5 µM] (active); with HOP-62 NSCLC it was -29.9% [7.5 µM] (active); with NCI-H460 lung, -33.2% [7.5 µM] (active); with HOP-92 NSCLC, -58.4% [7.5 µM] (active). In addition, the growth with NCI-H522 lung is -62.2% [7.5 µM] (active); in the test on A549/ATCC NSCLC, -44.5% [7.5 µM] (active); in the test on 786-0 renal, -55% [7.5 µM] (active); with COLO 205 colon, -57.2% [7.5 µM] (active); in the test with DU-145 prostate, 0.342% [7.5 µM] (active); in the test on K-562 leukemia it was 1.45% [7.5 µM] (active). In addition, the growth was -18.2% [7.5 µM] (active) with MALME-3M melanoma; -22.9% [7.5 µM] (active) with MDA-MB-231 breast; -92% [7.5 µM] (active) in the test with RXF 393 renal; 6.24% [7.5 µM] (active) with SF-268 CNS; -37.6% [7.5 µM] (active) in the test with SF-295 CNS; -12.5% [7.5 µM] (active) in the test on SF-539 CNS. For the same compound, the growth in the test with UACC-257 melanoma is -55.3% [7.5 µM] (active); in the test on M14 melanoma, -62.1% [7.5 µM] (active).
With `CC(=O)c1c(C)[nH]c(-c2nc3ccc(N4CCN(C)CC4)cc3[nH]2)c1-c1ccc(N(C)C)cc1`, the growth with NCI-H23 lung is 40%; with NCI-H226 lung, 47.4%; in the test on NCI-H322M lung, 40.6%; in the test with HOP-62 NSCLC it was 24.6%; with NCI-H460 lung, 53%; in the test with HOP-92 NSCLC, 33.1%. Besides, the growth in the test with NCI-H522 lung was 42.1%; in the test on A549/ATCC NSCLC it was 40.2%; in the test with 786-0 renal, 38.7%; with COLO 205 colon it was 7% (active); in the test with DU-145 prostate, 63.9%; in the test with K-562 leukemia, 21.1%. The growth in the test on MALME-3M melanoma was 26.7%; in the test with MDA-MB-231 breast, 36.1%; in the test with RXF 393 renal it was 37.2%; in the test with SF-268 CNS, 59.4%; in the test on SF-295 CNS, 43.2%; with SF-539 CNS, 39.3%. In addition, the growth in the test with UACC-257 melanoma was 36.4%; in the test on M14 melanoma, 34.6%.
With `O=C1c2ccccc2NC(c2cn(-c3ccccc3)nc2-c2cccs2)N1Cc1ccccc1` (stereo not given), the growth is 74% in the test with NCI-H23 lung; 96.3% with NCI-H226 lung; 85.3% with NCI-H322M lung; 86.9% in the test with HOP-62 NSCLC; 94.5% with NCI-H460 lung; 74.1% in the test on HOP-92 NSCLC. Besides, the growth in the test on NCI-H522 lung was 72.3%; with A549/ATCC NSCLC it was 82.8%; with 786-0 renal, 73.6%; in the test with COLO 205 colon it was 93.5%; in the test with DU-145 prostate, 97.6%; in the test on K-562 leukemia, 70.7%. Besides, the growth in the test on MALME-3M melanoma was 109%; in the test with MDA-MB-231 breast, 77.4%; with RXF 393 renal, 94.5%; in the test on SF-268 CNS, 78.9%; in the test with SF-295 CNS it was 80%; with SF-539 CNS, 88.5%. In addition, the growth with UACC-257 melanoma is 103%; in the test on M14 melanoma, 80%.
